# Test results as given in PubChem BioAssay (Tox21).
# Inconclusive results are not listed. A number with no mark means an inactive call. Calls of active or inactive are those of the source. Calls follow the shape of the dose curve; as a rule, active = well fitted activation curve with a large enough effect in the repeat runs; inconclusive = weak or mixed curves; inactive = no such curve, though single readings can be large or run the other way.
# Target: Aryl hydrocarbon receptor (Homo sapiens) (UniProt P35869)
# Sequence (P35869 whole entry, looked up): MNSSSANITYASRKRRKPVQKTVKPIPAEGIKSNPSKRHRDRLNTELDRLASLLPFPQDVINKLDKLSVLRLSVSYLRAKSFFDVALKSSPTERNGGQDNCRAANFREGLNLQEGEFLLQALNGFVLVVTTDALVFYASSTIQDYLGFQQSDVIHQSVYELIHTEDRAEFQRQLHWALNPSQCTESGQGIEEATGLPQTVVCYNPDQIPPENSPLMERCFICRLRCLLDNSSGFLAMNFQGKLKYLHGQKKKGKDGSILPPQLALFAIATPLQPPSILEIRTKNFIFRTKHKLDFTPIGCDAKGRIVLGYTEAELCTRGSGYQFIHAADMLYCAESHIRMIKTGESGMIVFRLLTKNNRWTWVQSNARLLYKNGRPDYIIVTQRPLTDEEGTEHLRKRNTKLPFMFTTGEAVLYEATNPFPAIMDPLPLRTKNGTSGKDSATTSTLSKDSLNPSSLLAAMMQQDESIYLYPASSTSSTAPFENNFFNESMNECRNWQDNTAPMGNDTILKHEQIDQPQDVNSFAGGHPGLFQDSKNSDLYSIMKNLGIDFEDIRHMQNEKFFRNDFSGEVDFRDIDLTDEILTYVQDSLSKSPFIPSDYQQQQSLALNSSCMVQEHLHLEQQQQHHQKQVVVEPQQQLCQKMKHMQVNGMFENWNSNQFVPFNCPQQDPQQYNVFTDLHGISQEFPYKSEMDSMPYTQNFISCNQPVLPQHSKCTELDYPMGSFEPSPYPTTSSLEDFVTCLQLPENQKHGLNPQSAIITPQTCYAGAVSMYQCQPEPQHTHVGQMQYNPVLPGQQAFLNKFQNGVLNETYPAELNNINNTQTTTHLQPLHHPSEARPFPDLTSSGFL
# Assay: qHTS assay to identify small molecule that activate the aryl hydrocarbon receptor (AhR) signaling pathway (AID 743085); also: nearly all actives have a fitted effect of over 15% in size;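 as to activation: HG2L7.5c1 human HepG2 liver cells with stably integrated DRE-driven firefly reporter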
# Conditions: HepG2 AhR-luc (HG2L7.5c1), luciferase, 24 h; series mostly up to 70.3 µM; activation: at the top concentration
# Source text: U.S. Tox21 Program National Center for Advancing Translational Sciences [NCATS] NIH Chemical Genomics Center [NCGC] U.S. Environmental Protection Agency [EPA] National Institutes of Environmental Health Sciences [NIEHS] National Toxicology Program [NTP] U.S. Food and Drug Administration [FDA] Tox21 Assay overview: The Aryl hydrocarbon Receptor (AhR), a member of the family of basic helix-loop-helix transcription factors, is crucial to adaptive responses to environmental changes. AhR mediates cellular responses to environmental pollutants such as aromatic hydrocarbons through induction of phase I and II enzymes but also interacts with other nuclear receptor signaling pathways. A cell based HepG2-AhR-luc assay (HG2L7.5c1 cell line, developed by Dr. Michael S. Denison, University of California at Davis, was used to assess the activation of AhR. HepG2 (human hepatocellular carcinoma) cells were stably transfected with an Ah receptor-responsive firefly luciferase reporter gene plasmid containing 20 dioxin responsive elements and luciferase reporter gene. Increased luciferase activity can be used to identify the compounds that induce AhR activation.
# Tox21 Assay Protocol Summary: 4000 cells in 5 uL/well were dispensed into white wall/solid bottom 1536-well plates using a Multidrop Combi (Thermo Fisher Scientific Inc., Waltham, MA) dispenser. After the assay plates were incubated at 37C for 5 h, 23 nL of compound or DMSO vehicle was transferred to the assay plates by a pintool station (Kalypsys, San Diego, CA). The plates were incubated at 37C for 24 hr. After 1 ul/well of CellTiter-Fluor reagent (Promega, Madison, WI) was added into the assay plates using a Flying Reagent Dispenser (FRD) (Aurora Discovery, CA), the assay plates were incubated at 37C for 30 min. The fluorescence intensity in the plates was measured using a ViewLux plate reader (PerkinElmer, Shelton, CT), followed by the addition of 4 uL of ONE-Glo Luciferase Assay reagent (Promega) using an FRD (Aurora Discovery). After the assay plates were incubated at room temperature for 30 min, luminescence intensity was measured using a ViewLux plate reader (Perkin Elmer).
# % is scaled to controls: 0 for no effect and ±100 for the full control effect; potency is read from the fitted curve at half-maximal effect.
SMILES,activation,Potency
CC(C)COC(=O)CC(C(=O)OCC(C)C)S(=O)(=O)O (stereo not given),-0.994%,–
CCCCC(C)C(=O)O (stereo not given),0.0229%,–
C=C(C)[C@@H]1CC[C@@H](C)C[C@@H]1O,-0.677%,–
O=S1(=O)CCCC1,-0.563% [at 95 µM],–
CCC(=O)c1ccc(O)cc1,4.9%,–
CC(=O)OC(C)c1ccccc1 (stereo not given),-0.391%,–
COc1ccc(NS(=O)(=O)c2ccc(N)cc2)nn1,-2.5% [at 32.5 µM],–
O=C(O)CCNC(=O)c1ccccc1,-0.332%,–
CN(C)CCOCCN(C)CCO,0.828%,–
CC1=NN(c2ccc(S(=O)(=O)O)cc2)C(=O)C1N=Nc1ccccc1 (stereo not given),–,24.3 µM (active)
CC(C)COC(=O)/C=C/c1ccccc1,1.06%,–
O=C(Nc1cccc(C2=NCCN2)c1)Nc1cccc(C2=NCCN2)c1,-0.256%,–
CCCCOC(=O)[C@@H](C)Oc1ccc(Oc2ccc(C(F)(F)F)cn2)cc1,-0.0033% [at 95 µM],–
C[C@H](CCC(=O)O)[C@H]1CC[C@H]2[C@@H]3[C@H](O)C[C@@H]4C[C@H](O)CC[C@]4(C)[C@H]3C[C@H](O)[C@]12C,–,inactive
Cc1nc([N+](=O)[O-])cn1-c1ccc([N+](=O)[O-])cc1,-1.4%,–
CC(C)C(=O)c1ccccc1,1.22%,–
CC(C)CCCCCCOC(=O)C1CCCCC1C(=O)OCCCCCCC(C)C (stereo not given),-0.126%,–
C=C(C)C(=O)OC,-1.05%,–
Cc1c(C(C)C)c(=O)n(-c2ccccc2)n1C,1.13%,–
NCCc1ccn[nH]1,-0.243% [at 32.5 µM],–

SMILES,activation,Potency
CCOC(=O)CCc1ccccc1,-0.482%,–
CC(C)CCCC(C)CC=O (stereo not given),-0.79%,–
O=C(O)C(=O)Nc1cccc(-c2nn[nH]n2)c1,-0.948%,–
CCOC(=O)C(C)(C)C,-5.09% [at 95 µM],–
CC(=O)OCCCc1ccccc1,-1.72%,–
COc1cc2c3cc1Oc1cc(ccc1O)C[C@@H]1c4c(cc(OC)c(O)c4Oc4ccc(cc4)C[C@@H]3N(C)CC2)CC[N+]1(C)C,-0.632%,–
O=P(O)(O)OCC(O)CO (stereo not given),1.35%,–
CCCCCC(=O)OCC,-0.927%,–
CC(C)CCO,-0.303%,–
CC(C)COC(=O)COc1ccc(Cl)cc1Cl,1.97%,–
Cc1ccccc1C(=O)N1CC/C(=N\OS(=O)(=O)O)c2ccc(Cl)cc21,3.36%,–
Cc1cccc(C(=O)O)c1[N+](=O)[O-],1.05%,–
F[Si-2](F)(F)(F)(F)F,–,inactive
O=C1CC[C@H](C(=O)N2CCCCC2)N1,-3.35%,–
Nc1ccc(S(=O)(=O)Nc2ccccn2)cc1,0.372% [at 32.5 µM],–
O=S(=O)(O)SSS(=O)(=O)O,-0.257%,–
O=C1c2ccccc2-c2ccccc21,0.292% [at 95 µM],–
C[C@H](CCC(=O)NCC(=O)O)[C@H]1CC[C@H]2[C@@H]3[C@H](O)C[C@@H]4C[C@H](O)CC[C@]4(C)[C@H]3C[C@H](O)[C@]12C,1.01%,–
CCCCCCCCCCCCOC(C)=O,-0.269%,–
Oc1ccccc1Cc1ccccc1O,3.41%,–
